Measured values published in PubChem BioAssay (NCI).
Compounds without any hit were thinned out: in the full panel of roughly 83,000, 20% have a hit.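 Cells were grown in 96-well plates and exposed to the test compound at a single concentration for 48 hours; results are reported as percent growth, with values below 10 considered active.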 Values without a mark were called inactive. The source made the active and inactive calls.

Experiments:
Assay in all cases: NCI-60 one-dose screen, 48 h (100 = growth as untreated, 0 = no growth, -100 = all killed)
Settings in all cases: 10 µM unless noted
SR leukemia = tested on: SR leukemia
RPMI-8226 leukemia = tested on: RPMI-8226 leukemia
OVCAR-8 ovarian = tested on: OVCAR-8 ovarian
OVCAR-5 ovarian = tested on: OVCAR-5 ovarian
OVCAR-4 ovarian = tested on: OVCAR-4 ovarian
IGROV1 ovarian = tested on: IGROV1 ovarian
OVCAR-3 ovarian = tested on: OVCAR-3 ovarian
NCI/ADR-RES ovarian = tested on: NCI/ADR-RES ovarian
T-47D breast = tested on: T-47D breast
BT-549 breast = tested on: BT-549 breast
MDA-MB-435 melanoma = tested on: MDA-MB-435 melanoma
MCF7 breast = tested on: MCF7 breast
HCT-116 colon = tested on: HCT-116 colon
HCC-2998 colon = tested on: HCC-2998 colon
KM12 colon = tested on: KM12 colon
MDA-MB-468 breast = tested on: MDA-MB-468 breast
SK-OV-3 ovarian = tested on: SK-OV-3 ovarian
HS 578T breast = tested on: HS 578T breast
SW-620 colon = tested on: SW-620 colon

Row | SMILES | growth (SR leukemia) | growth (RPMI-8226 leukemia) | growth (OVCAR-8 ovarian) | growth (OVCAR-5 ovarian) | growth (OVCAR-4 ovarian) | growth (IGROV1 ovarian) | growth (OVCAR-3 ovarian) | growth (NCI/ADR-RES ovarian) | growth (T-47D breast) | growth (BT-549 breast) | growth (MDA-MB-435 melanoma) | growth (MCF7 breast) | growth (HCT-116 colon) | growth (HCC-2998 colon) | growth (KM12 colon) | growth (MDA-MB-468 breast) | growth (SK-OV-3 ovarian) | growth (HS 578T breast) | growth (SW-620 colon)
1 | CC1CCCCN1CCCNC(=O)N/C(N)=N/c1nc2ccccc2s1 (centres undefined) | -17.1% (active) | 1.48% (active) | 75.2% | 38.2% | 74.9% | 47.9% | 72.4% | 64.1% | 57.2% | 55.6% | -35.2% (active) | -9.89% (active) | 16.8% | 47.1% | 48.2% |  |  |  | 
2 | C=Cn1cc(C(=O)O)c(=O)c2cc(F)c(N3CCN(c4nccc(-c5nccs5)n4)CC3)cc21 | -35.2% (active) | -24% (active) | 7.65% (active) | -25.6% (active) | 10.7% | -30.3% (active) | -4.52% (active) | -39.5% (active) | -1.23% (active) | -49.1% (active) | -38% (active) | 0.211% (active) | -33.8% (active) | -62.1% (active) | -15% (active) | -61.9% (active) |  |  | 
3 | CN(C)c1ccnc(NCCCSC(c2ccccc2)(c2ccccc2)c2ccccc2)c1 | -55.5% (active) | -58.9% (active) | 59.4% |  | 33.4% | 50.5% | 49.6% | 40.4% | 28% | 48.9% | 11.3% | -35.8% (active) | -82.3% (active) | 12.2% | 46.7% |  | 63% | 59.9% | 8.86% (active)
4 | COc1cc(/C=C2\C(=N)N=C(SCc3nc4ccccc4[nH]3)NC2=O)ccc1O | 88.5% | 85% | 101% |  | 96.6% | 106% | 103% | 99% | 99.8% | 107% | 99.7% | 93.7% | 99.8% | 105% | 106% | 106% | 103% | 93.3% | 95.6%
5 | C=C1CCC2C3(C)COC(c4ccc(F)cc4)OC3CCC2(C)C1C/C=C1/C(=O)OCC1O (centres undefined) | 7.55% (active) | 6.7% (active) | -61.5% (active) | -6.07% (active) | 0.389% (active) | -26.3% (active) | -82% (active) | -22.4% (active) | -16.5% (active) | -85.8% (active) | -35.5% (active) | -30.7% (active) | -74.2% (active) | -69.7% (active) | -44.7% (active) | -50.5% (active) |  |  | -69.8% (active)
6 | Cc1cc2c(cc1Cl)C(=O)/C(=C/c1ccccc1)O2 | 10.1% | 26% | -24.7% (active) |  | 9.29% (active) | -48.2% (active) | 26.8% | -19.8% (active) | -22.8% (active) | -3.52% (active) | 19.7% | 17.5% | 18.1% | 63.6% | 17.8% | 0.644% (active) | 71.4% | 21% | 33.9%
7 | C=C1CC[C@@H]2[C@]3(C)COC(c4cn[nH]c4-c4ccc(OC)cc4)O[C@@H]3CC[C@@]2(C)[C@@H]1C/C=C1/C(=O)OCC1O (some centres undefined) | -29.9% (active) | -27% (active) | -3.29% (active) | -27.1% (active) | 3.78% (active) | 17.1% | 5.62% (active) | 16.7% | 6.85% (active) | -32.9% (active) | -52.2% (active) | 2.05% (active) | -19% (active) | -24.2% (active) | -5.21% (active) | -7.84% (active) |  |  | 
8 | CC(=O)c1cc(C(=O)c2ccccc2)n2c1ccc1ccccc12 | 81.4% | 95.6% | 99% | 103% | 102% | 88.6% | 112% | 101% | 83.5% | 73% | 108% |  | 82.4% |  | 83.1% | 93.9% |  | 94.1% | 99.3%
9 | CCOC(=O)/C=C/c1cccc2c1C(=O)NC(C)(c1cc3cc(Br)ccc3oc1=O)N2 (centres undefined) | 27.7% | 32% | 37.8% |  | 40.2% | 18.2% | 48.4% | 42.2% | 18.2% | -66.3% (active) | 54.7% | 35.3% | 32.2% |  | 41.1% | 32.3% | 38.6% | 63.2% | 61.2%
10 | Cc1ccc(S(=O)(=O)c2nc(S(=O)(=O)c3ccc(C)cc3)c(N3CCN(C)CC3)s2)cc1 | 16.1% | 52.2% | 48% |  | 62.5% | 77.1% | 46.1% | 44.4% | 38% | 43.4% | 8.29% (active) | 43.1% | 46.9% | 107% | 76.4% |  | 124% | 81.1% | 36.1%
11 | COc1ccc2[nH]c(=O)c(CSc3nccc(-c4ccc(OC)c(OC)c4)n3)cc2c1 | 23.1% | 14.7% | 16% |  | 8.75% (active) | 49.8% | 41.9% | 23.6% | -2.81% (active) | -43.8% (active) | 11.4% |  | 8.21% (active) | 26.3% | 32.2% | -12.3% (active) | 55.8% | -7.63% (active) | 44.5%
12 | Cn1cc(-c2cc(N)n3nc(-c4cn(C)c5ccccc45)cc3n2)c2cc(Br)ccc21 | 7.44% (active) | 0.257% (active) | -91.9% (active) |  | -25.6% (active) | -3.64% (active) | -46.3% (active) | -13.9% (active) | -37.7% (active) | 38% | -72.6% (active) | -74.1% (active) | -92.9% (active) |  | -60.4% (active) | -24.9% (active) | 38.9% |  | -10.6% (active)
13 | COc1cc(NC(=O)c2cccc(C3CCc4c(cc(OC)c(OC)c4OC)O3)c2)cc(OC)c1OC (centres undefined) |  | 16.2% | 5.15% (active) | 51.4% | 31.6% | 13.8% | 7.51% (active) | 16.9% | 14.5% | -6.89% (active) | 2.46% (active) | 3.71% (active) | 8.03% (active) | 64.8% | 0.726% (active) | 29.3% | 32.4% | -8.84% (active) | 46.1%
14 | CC(=O)Nc1cccc(Nc2nc(N[C@H]3CCCc4ccccc43)c3ccccc3n2)c1 | 81.3% | 103% | 103% |  | 104% | 111% | 107% | 100% | 102% | 131% | 102% | 95.6% | 108% | 117% | 101% | 101% | 91.6% |  | 
15 | O=C(NNc1nc2cc(C(F)(F)F)ccc2n2cccc12)c1cnccn1 |  | 1.97% (active) | -77.2% (active) | -59.2% (active) | -43.9% (active) | -16.3% (active) | -47.7% (active) | -12% (active) | -74% (active) |  | -56.1% (active) | -62.4% (active) | -94.6% (active) | -72.2% (active) | -55% (active) | -47.7% (active) | -88.2% (active) | 16.3% | -26.4% (active)
16 | Cc1cc(N=C2NC(=O)CS2)n[nH]1 |  | 144% | 106% | 99.6% | 123% | 99.8% | 105% | 111% | 101% |  | 113% | -92.2% (active) | 103% | 112% | 101% |  | 121% | 102% | 103%
17 | COc1ccc(NC(=O)Cn2c(/C=C/c3cccc([N+](=O)[O-])c3)nc3ccccc3c2=O)cc1 |  | 124% | 43.3% | 118% | 44.7% | 104% | 50.7% | 70.8% | 69.2% |  | 99.8% | 46.8% | 55.4% | 112% | 77.5% |  | 42% | 66.8% | 92.6%
18 | COc1c(F)ccc(C(=O)Nc2ccc3nc(NC(=O)C4CCCN(S(=O)(=O)c5cccc(Br)c5)C4)sc3c2)c1F (centres undefined) | 55.9% | 51.7% | 104% |  | 73.6% | 86.8% | 106% | 85.3% | 60.9% | 74.5% | 90.7% |  | 67.9% |  | 78.7% | 98.1% | 112% | 56.6% | 94.5%
